Data from PubChem BioAssay AID1159580 (chemical genetic matrix, 2015).
Hit rate of the full screen: of about 5,500 compounds, about 2,000 (36%) were called active. Inconclusive results (about 18%) are left out. No stated cut-off is given here; in the data, active means normalized growth mostly below about 0.91 (no sharp cut-off); inconclusive means no clear call, values can overlap the other calls; inactive means mostly above about 0.92. The list shows a part of the results.

Test: chemical genetic growth profiling, strain panel (AID 1159580);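 further: tested at 20 µM; growth read once vehicle control cultures reached saturation at 30 °C; 1 = growth at the plate median or of vehicle wells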
Conditions: growth OD
[1] = S. cerevisiae deletion strains, locus YDR150W, strain NUM1, stronger effect = lower value
[2] = S. cerevisiae deletion strains, locus YGR078C, strain PAC10, stronger effect = lower value
[3] = S. cerevisiae deletion strains, locus YNL128W, strain TEP1, stronger effect = lower value
[4] = S. cerevisiae deletion strains, locus YNL153C, strain GIM3, stronger effect = lower value
[5] = S. cerevisiae deletion strains, locus YNL322C, strain KRE1, stronger effect = lower value

Measured: normalized growth

CCOC(=O)CC(SP(=S)(OC)OC)C(=O)OCC (stereo not drawn)
inactive: S. cerevisiae deletion strains, locus YAL013W, strain DEP1, stronger effect = lower value 1.02 | S. cerevisiae deletion strains, locus YBR021W, strain FUR4, stronger effect = lower value 1.01 | S. cerevisiae deletion strains, locus YBR229C, strain ROT2, stronger effect = lower value 1.01 | S. cerevisiae deletion strains, locus YCL029C, strain bik1, stronger effect = lower value 1.01 | S. cerevisiae deletion strains, locus YDL035C, strain GPR1, stronger effect = lower value 1.02 | S. cerevisiae deletion strains, locus YDL074C, strain BRE1, stronger effect = lower value 0.996 | S. cerevisiae deletion strains, locus YDL101C, strain DUN1, stronger effect = lower value 1 | S. cerevisiae deletion strains, locus YDL134C, strain PPH21, stronger effect = lower value 1.01 | S. cerevisiae deletion strains, locus YDL185W, strain tfp1, stronger effect = lower value 1.02 | S. cerevisiae deletion strains, locus YDL192W, strain arf1, stronger effect = lower value 1 | S. cerevisiae deletion strains, locus YDR101C, strain arx1, stronger effect = lower value 0.998 | [1] 0.996 | S. cerevisiae deletion strains, locus YDR162C, strain NBP2, stronger effect = lower value 1.01 | S. cerevisiae deletion strains, locus YDR318W, strain mcm21, stronger effect = lower value 1.02 | S. cerevisiae deletion strains, locus YDR388W, stronger effect = lower value 1.01 | S. cerevisiae deletion strains, locus YDR502C, strain sam2, stronger effect = lower value 0.998 | S. cerevisiae deletion strains, locus YEL061C, strain CIN8, stronger effect = lower value 1.01 | S. cerevisiae deletion strains, locus YER110C, stronger effect = lower value 1.01 | S. cerevisiae deletion strains, locus YER155C, strain BEM2, stronger effect = lower value 1.02 | S. cerevisiae deletion strains, locus YER167W, strain BCK2, stronger effect = lower value 1.02 | S. cerevisiae deletion strains, locus YGL078C, strain dbp3, stronger effect = lower value 0.998 | S. cerevisiae deletion strains, locus YGL086W, strain mad1, stronger effect = lower value 1 | S. cerevisiae deletion strains, locus YGL248W, strain PDE1, stronger effect = lower value 1.01 | [2] 1.01 | S. cerevisiae deletion strains, locus YGR135W, strain pre9, stronger effect = lower value 0.994 | S. cerevisiae deletion strains, locus YGR229C, strain SMI1, stronger effect = lower value 1.02 | S. cerevisiae deletion strains, locus YGR252W, strain gcn5, stronger effect = lower value 1 | S. cerevisiae deletion strains, locus YHR030C, strain SLT2, stronger effect = lower value 1.02 | S. cerevisiae deletion strains, locus YHR079C, strain IRE1 (second series), stronger effect = lower value 1.01 | S. cerevisiae deletion strains, locus YHR094C, strain hxt1, stronger effect = lower value 1.01 | S. cerevisiae deletion strains, locus YHR129C, strain ARP1, stronger effect = lower value 1.02 | S. cerevisiae deletion strains, locus YHR200W, strain rpn10, stronger effect = lower value 1.01 | S. cerevisiae deletion strains, locus YIL066C, strain RNR3, stronger effect = lower value 1.04 | S. cerevisiae deletion strains, locus YIL073C, strain SPO22, stronger effect = lower value 1.09 | S. cerevisiae deletion strains, locus YIL125W, strain kgd1, stronger effect = lower value 0.998 | S. cerevisiae deletion strains, locus YIR030C, strain dcg1, stronger effect = lower value 1 | S. cerevisiae deletion strains, locus YJL095W, strain BCK1, stronger effect = lower value 1.02 | S. cerevisiae deletion strains, locus YJL134W, strain LCB3, stronger effect = lower value 1.01 | S. cerevisiae deletion strains, locus YJL168C, strain set2, stronger effect = lower value 1.01 | S. cerevisiae deletion strains, locus YJL187C, strain SWE1 (second series), stronger effect = lower value 1.01 | S. cerevisiae deletion strains, locus YJR043C, strain POL32, stronger effect = lower value 1.01 | S. cerevisiae deletion strains, locus YJR075W, strain HOC1, stronger effect = lower value 1.01 | S. cerevisiae deletion strains, locus YKL009W, strain mrt4, stronger effect = lower value 1.01 | S. cerevisiae deletion strains, locus YKL068W, stronger effect = lower value 1.01 | S. cerevisiae deletion strains, locus YKL085W, strain MDH1 (second series), stronger effect = lower value 1.01 | S. cerevisiae deletion strains, locus YKL085W, strain MDH1, stronger effect = lower value 1.01 | S. cerevisiae deletion strains, locus YKL190W, strain CNB1, stronger effect = lower value 1.01 | S. cerevisiae deletion strains, locus YKR001C, strain vps1, stronger effect = lower value 1.02 | S. cerevisiae deletion strains, locus YLR039C, strain RIC1, stronger effect = lower value 1.06 | S. cerevisiae deletion strains, locus YLR058C, strain SHM2, stronger effect = lower value 1.02 | S. cerevisiae deletion strains, locus YLR102C, strain apc9, stronger effect = lower value 1.01 | S. cerevisiae deletion strains, locus YLR262C, strain YPT6, stronger effect = lower value 1.04 | S. cerevisiae deletion strains, locus YLR268W, strain sec22, stronger effect = lower value 0.997 | S. cerevisiae deletion strains, locus YLR330W, strain CHS5, stronger effect = lower value 1.01 | S. cerevisiae deletion strains, locus YLR342W, strain FKS1 (second series), stronger effect = lower value 1.07 | S. cerevisiae deletion strains, locus YLR371W, strain rom2, stronger effect = lower value 1.01 | S. cerevisiae deletion strains, locus YLR418C, strain cdc73, stronger effect = lower value 0.988 | S. cerevisiae deletion strains, locus YML016C, strain PPZ1, stronger effect = lower value 1.01 | S. cerevisiae deletion strains, locus YML032C, strain rad52, stronger effect = lower value 1 | S. cerevisiae deletion strains, locus YML124C, strain tub3, stronger effect = lower value 1.01 | S. cerevisiae deletion strains, locus YMR078C, strain ctf18, stronger effect = lower value 1.02 | S. cerevisiae deletion strains, locus YMR223W, strain ubp8, stronger effect = lower value 1.01 | S. cerevisiae deletion strains, locus YMR263W, strain SAP30, stronger effect = lower value 1.01 | S. cerevisiae deletion strains, locus YMR307W, strain GAS1, stronger effect = lower value 1.05 | S. cerevisiae deletion strains, locus YNL067W, strain RPL9B, stronger effect = lower value 0.998 | [3] 1 | [4] 1.01 | S. cerevisiae deletion strains, locus YNL233W, strain BNI4, stronger effect = lower value 1 | S. cerevisiae deletion strains, locus YNL250W, strain rad50, stronger effect = lower value 1.01 | S. cerevisiae deletion strains, locus YNL271C, strain bni1, stronger effect = lower value 1.02 | S. cerevisiae deletion strains, locus YNL298W, strain CLA4, stronger effect = lower value 1.02 | S. cerevisiae deletion strains, locus YNL307C, strain MCK1, stronger effect = lower value 1.02 | [5] 1.01 | S. cerevisiae deletion strains, locus YNR052C, strain pop2, stronger effect = lower value 1 | S. cerevisiae deletion strains, locus YOL006C, strain TOP1, stronger effect = lower value 1.02 | S. cerevisiae deletion strains, locus YOL012C, strain htz1 0.831 | S. cerevisiae deletion strains, locus YOL147C, strain pex11, stronger effect = lower value 1.01 | S. cerevisiae deletion strains, locus YOR061W, strain CKA2, stronger effect = lower value 1 | S. cerevisiae deletion strains, locus YOR069W, strain VPS5, stronger effect = lower value 1.01 | S. cerevisiae deletion strains, locus YOR136W, strain idh2, stronger effect = lower value 1 | S. cerevisiae deletion strains, locus YOR144C, strain elg1, stronger effect = lower value 1 | S. cerevisiae deletion strains, locus YOR184W, strain ser1, stronger effect = lower value 1.02 | S. cerevisiae deletion strains, locus YOR316C, strain cot1, stronger effect = lower value 1 | S. cerevisiae deletion strains, locus YPL055C, strain LGE1, stronger effect = lower value 1 | S. cerevisiae deletion strains, locus YPL241C, strain CIN2, stronger effect = lower value 1.01 | S. cerevisiae deletion strains, locus YPR119W, strain clb2, stronger effect = lower value 1 | S. cerevisiae deletion strains, locus YPR141C, strain kar3, stronger effect = lower value 1 | S. cerevisiae deletion strains, locus YPR163C, strain tif3, stronger effect = lower value 1.01 | S. cerevisiae deletion strains, locus YPR167C, strain met16, stronger effect = lower value 1.01 | S. cerevisiae deletion strains, strain wtn01, stronger effect = lower value 0.996 | S. cerevisiae strains, strain wild type, stronger effect = lower value 1.01

CCCOC(=O)c1c(-c2ccccc2)nc(CC)c(C(=O)SCC)c1CCC
inactive: S. cerevisiae deletion strains, locus YAL040C, strain CLN3, stronger effect = lower value 1.04 | S. cerevisiae deletion strains, locus YCL061C, strain MRC1 (second series), stronger effect = lower value 1 | [1] 1.01 | S. cerevisiae deletion strains, locus YDR363W, strain ESC2, stronger effect = lower value 0.982 | S. cerevisiae deletion strains, locus YER002W, strain NOP16, stronger effect = lower value 1.01 | [2] 0.974 | [3] 1.09 | [4] 1.02 | S. cerevisiae deletion strains, locus YNL197C, strain WHI3, stronger effect = lower value 1.02 | S. cerevisiae deletion strains, locus YNL224C, strain SQS1, stronger effect = lower value 1.04 | [5] 0.993 | S. cerevisiae deletion strains, locus YOR083W, strain WHI5 (second series), stronger effect = lower value 1.09
